Data reported in PubChem BioAssay (NCI).
The panel holds about 83,000 compounds, 20% with a hit somewhere; the sample as a whole holds those more often.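 Percent growth is the endpoint: 0 to 100 indicates growth inhibition (40 means 60% inhibition), 0 means no net growth, and negative values indicate cell death.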 The source made the active and inactive calls. The calls were made as follows: active = growth percent below 10; inactive = the rest.

What was measured:
Experiment in all cases: NCI-60 one-dose screen, 48 h (100 = growth as untreated, 0 = no growth, -100 = all killed)
Details in all cases: 10 µM unless noted
DU-145 prostate = test system: DU-145 prostate
K-562 leukemia = test system: K-562 leukemia
MALME-3M melanoma = test system: MALME-3M melanoma
MDA-MB-231 breast = test system: MDA-MB-231 breast
RXF 393 renal = test system: RXF 393 renal
SF-268 CNS = test system: SF-268 CNS
SF-295 CNS = test system: SF-295 CNS
SF-539 CNS = test system: SF-539 CNS
UACC-257 melanoma = test system: UACC-257 melanoma
M14 melanoma = test system: M14 melanoma
HCT-15 colon = test system: HCT-15 colon
HT29 colon = test system: HT29 colon
SNB-75 CNS = test system: SNB-75 CNS
SNB-19 CNS = test system: SNB-19 CNS
U251 CNS = test system: U251 CNS
PC-3 prostate = test system: PC-3 prostate
SK-MEL-5 melanoma = test system: SK-MEL-5 melanoma
UACC-62 melanoma = test system: UACC-62 melanoma
LOX IMVI melanoma = test system: LOX IMVI melanoma
SK-MEL-28 melanoma = test system: SK-MEL-28 melanoma

Measured: growth

CCCCOC(=O)c1ccc(NC(=O)C(C)N2CCOCC2)cc1 (stereo unspecified)
inactive: DU-145 prostate 107% | K-562 leukemia 91.1% | MALME-3M melanoma 91.8% | MDA-MB-231 breast 102% | RXF 393 renal 102% | SF-268 CNS 103% | SF-295 CNS 101% | SF-539 CNS 102% | UACC-257 melanoma 98.3% | M14 melanoma 93.7% | HCT-15 colon 108% | HT29 colon 79.5% | SNB-75 CNS 107% | SNB-19 CNS 99.5% | U251 CNS 93.2% | PC-3 prostate 72.7% | SK-MEL-5 melanoma 104% | UACC-62 melanoma 95.1% | LOX IMVI melanoma 101% | SK-MEL-28 melanoma 112%

O=C(NCc1cn(Cc2cccc(Oc3ccccc3)c2)nn1)c1cccnc1NCc1ccc(Cl)cc1
inactive: DU-145 prostate 15% | K-562 leukemia 11.8% | MALME-3M melanoma 48.2% | MDA-MB-231 breast 25.4% | SF-268 CNS 45.3% | SF-295 CNS 19.7% | UACC-257 melanoma 47.3% | HCT-15 colon 21.7% | SNB-75 CNS 11% | SNB-19 CNS 41.3% | U251 CNS 21.2% | PC-3 prostate 10% | SK-MEL-5 melanoma 11.3% | UACC-62 melanoma 27.8% | LOX IMVI melanoma 39.4% | SK-MEL-28 melanoma 29.5%
active: RXF 393 renal 3.54% | SF-539 CNS -15.3% | M14 melanoma 6.76% | HT29 colon 9.24%

Cc1ccc(S(=O)(=O)N(CC[C@@H]2C[C@H]2c2cc3ccccc3o2)C(=O)NC2CCCCC2)cc1
inactive: DU-145 prostate 107% | K-562 leukemia 91.1% | MALME-3M melanoma 96.1% | MDA-MB-231 breast 90.1% | RXF 393 renal 106% | SF-268 CNS 98.8% | SF-295 CNS 110% | SF-539 CNS 95% | UACC-257 melanoma 108% | M14 melanoma 96.5% | HCT-15 colon 92.3% | HT29 colon 90.8% | SNB-75 CNS 102% | SNB-19 CNS 99.8% | U251 CNS 100% | PC-3 prostate 95.6% | SK-MEL-5 melanoma 101% | UACC-62 melanoma 78.4% | LOX IMVI melanoma 90.5% | SK-MEL-28 melanoma 95.7%

COc1ccc(Oc2nc(Nc3ccc(N4CCCCC4)nc3)ncc2NC(=O)c2cc(OC)cc(OC)c2)cc1
inactive: DU-145 prostate 40.7% | K-562 leukemia 18.6% | MALME-3M melanoma 64.4% | MDA-MB-231 breast 61.5% | RXF 393 renal 41% | SF-268 CNS 46.3% | SF-295 CNS 23.7% | SF-539 CNS 21.3% | UACC-257 melanoma 59.4% | M14 melanoma 32.3% | HCT-15 colon 17.8% | HT29 colon 13.8% | SNB-75 CNS 34.1% | SNB-19 CNS 41.5% | U251 CNS 35.1% | PC-3 prostate 35.6% | SK-MEL-5 melanoma 28.7% | UACC-62 melanoma 18.8% | SK-MEL-28 melanoma 53.9%

CCCCNCC(=O)Nc1ccc(C(=O)OCC)cc1
inactive: DU-145 prostate 114% | K-562 leukemia 92.4% | MALME-3M melanoma 106% | MDA-MB-231 breast 103% | RXF 393 renal 110% | SF-268 CNS 104% | SF-295 CNS 99.4% | SF-539 CNS 105% | UACC-257 melanoma 103% | M14 melanoma 97.3% | HCT-15 colon 91.5% | HT29 colon 86.7% | SNB-75 CNS 108% | SNB-19 CNS 103% | U251 CNS 101% | PC-3 prostate 71.8% | SK-MEL-5 melanoma 101% | UACC-62 melanoma 95.3% | SK-MEL-28 melanoma 115%

CCN(CC)CCNc1ccc(C)c2sc3cc(C)ccc3c(=O)c12
inactive: DU-145 prostate 67% | MALME-3M melanoma 72.5% | MDA-MB-231 breast 19.4% | RXF 393 renal 59.1% | SF-268 CNS 59.1% | SF-295 CNS 72.9% | SF-539 CNS 76.3% | UACC-257 melanoma 65.5% | HCT-15 colon 21.2% | SNB-75 CNS 67.2% | SNB-19 CNS 57.6% | U251 CNS 45.5% | PC-3 prostate 41% | SK-MEL-5 melanoma 21.9% | LOX IMVI melanoma 28.4% | SK-MEL-28 melanoma 74.5%
active: K-562 leukemia -19.6% | M14 melanoma -46.2% | HT29 colon 1.25% | UACC-62 melanoma -15.2%

N#C/C(=C\c1ccc(Br)cc1)n1nnc2cc(Cl)c(Cl)cc21
active: K-562 leukemia 8.99% | RXF 393 renal -6.31% | HT29 colon 9.9%
inactive: DU-145 prostate 34% | MALME-3M melanoma 67.5% | MDA-MB-231 breast 33% | SF-268 CNS 59.2% | SF-295 CNS 65.8% | SF-539 CNS 49.8% | UACC-257 melanoma 52.4% | M14 melanoma 31.3% | HCT-15 colon 14% | SNB-75 CNS 25.5% | SNB-19 CNS 47.7% | U251 CNS 23.4% | PC-3 prostate 33.5% | SK-MEL-5 melanoma 43.3% | UACC-62 melanoma 46.7% | SK-MEL-28 melanoma 51.4%

O=C1C2=C(CCN(Cc3ccccc3)C2)N2CCN=C2N1Cc1ccc(F)cc1F
active: SF-295 CNS 5.35%
inactive: DU-145 prostate 32.6% | K-562 leukemia 33.1% | MALME-3M melanoma 41.5% | MDA-MB-231 breast 20.4% | RXF 393 renal 55% | SF-268 CNS 40.2% | SF-539 CNS 40.1% | UACC-257 melanoma 13.6% | M14 melanoma 35.9% | HCT-15 colon 20.4% | HT29 colon 34% | SNB-75 CNS 46.7% | SNB-19 CNS 30.1% | U251 CNS 21.3% | PC-3 prostate 21.3% | SK-MEL-5 melanoma 27.5% | UACC-62 melanoma 44.5% | SK-MEL-28 melanoma 57.9%
